Assay results as given in PubChem BioAssay (NCATS).
Inconclusive results are not listed. The source made the active and inactive calls. The call rests on the fitted dose curve; in most records, active means well fitted curve in the direction sought with a large enough effect; inconclusive means small, poorly fitted or top-dose-only effect, or another doubt; inactive means no such curve, though single readings can be large; an effect the other way counts as inactive or inconclusive.

Tests used:
[1] = qHTS of pediatric cancer cell lines to identify multiple opportunities for drug repurposing: Primary screen for control Hh wild type fibroblast cells (AID 1347106); settings: Hh wild-type fibroblast viability, CellTiter-Glo luminescence, 48 h; series mostly up to 46 µM;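 further: a drop in luminescence marks cytotoxicity and a rise apparent proliferation; nearly all actives have a fitted effect of over 55% in size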
Summary of the method: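 Cells (500-1,000/well) in growth media were settled 5 h at 37 degrees C, then given compounds for 48 h. Viability was read as CellTiter-Glo luminescence. Primary runs used MIPE at 11 points (0.78 nM-46 µM) and NPC at 8 points (0.59 nM-46 µM); follow-ups used 11 points.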

[2] = qHTS of pediatric cancer cell lines to identify multiple opportunities for drug repurposing: Primary screen for Rh30 cells (AID 1347107); settings: Rh30 rhabdomyosarcoma viability, CellTiter-Glo luminescence, 48 h; series mostly up to 46 µM; further: nearly all actives have a fitted effect of over 75% in size
Summary of the method: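 Cells (500-1,000/well) rested 5 h, then received compounds for 48 h; metabolically active cells were measured by CellTiter-Glo luminescence. Final concentrations spanned up to 46 µM (MIPE, 11-point) or 0.59 nM-46 µM (NPC, 8-point) in primary screens, 11-point in follow-ups.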

[3] = qHTS of pediatric cancer cell lines to identify multiple opportunities for drug repurposing: Primary screen for Rh41 cells (AID 1347108); settings: Rh41 rhabdomyosarcoma viability, CellTiter-Glo luminescence, 48 h; series mostly up to 46 µM;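 further: luminescence drop marks cytotoxic hits; nearly all actives have a fitted effect of over 70% in size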
Summary of the method: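 500-1,000 cells/well; 5 h pre-incubation 37 °C/5% CO2; compound pinned; 48 h; CellTiter-Glo, 15 min RT; luminescence. MIPE 11-pt from 0.78 nM, NPC 8-pt from 0.59 nM final. Bortezomib 2.3 µM final as positive control.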

Measured: Potency

Cc1noc(NS(=O)(=O)c2ccc(N)cc2)c1C
inactive: all assays above

CCn1cc(C(=O)O)c(=O)c2cc(F)c(N3CCNCC3)cc21
inactive: all assays above

Cn1c(=O)c2c(ncn2CC(O)CO)n(C)c1=O (centres undefined)
inactive: all assays above
